# DT40 TDP1 CPT – qHTS for Inhibitors of human tyrosyl-DNA phosphodiesterase 1 (TDP1): qHTS in cells in presence of CPT; chicken DT40 Tdp1-/-;hTDP1 cells + 20 nM CPT, ATP luminescence, 48 h; AID 686979, 2013; actives 12% (n = 420,000); Potency, µM (titrated, usually from 46.2 µM), for inactives: at the highest dose activity change, negative = growth inhibition, actives largely listed as inhibitors; note: potency is the fitted concentration of half-maximal effect; nearly all actives have a fitted effect of over 55% in size
#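 Chicken DT40 Tdp1-/- cells complemented with human TDP1, 400 cells/well, exposed to compounds plus 20 nM camptothecin for at least 48 h at 37 C; viability read as ATP content by CellTiter-Glo luminescence.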
# DT40 TDP1 no CPT – qHTS for Inhibitors of human tyrosyl-DNA phosphodiesterase 1 (TDP1): qHTS in cells in absence of CPT; Potency, µM (highest dose often 46.2 µM), inactives show at the highest dose activity change, negative = growth inhibition, usual class: inhibitors; actives 15% (n = 420,000); DT40 Tdp1-/- hTDP1 cells, no CPT, ATP luminescence, 48 h; AID 686978, 2013; note: potency is the fitted concentration of half-maximal effect; nearly all actives have a fitted effect of over 55% in size
#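 Growth kinetics read by CellTiter-Glo luminescence after ≥48 hr at 37 °C. Cells: DT40 Tdp1-/- stably carrying human TDP1, 400 per well, compound exposure in the absence of CPT (DMSO vehicle).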
# TDP1 block – qHTS Assay for Inhibitors of Tyrosyl-DNA Phosphodiesterase (TDP1) | Tyrosyl-DNA phosphodiesterase 1 (Homo sapiens), Q9NUW8 | recombinant TDP1, AlphaScreen DNA substrate cleavage | Potency, µM (highest dose often 130 µM), without a hit: at the highest dose activity change, negative = inhibition, usual class: inhibitors | actives 0.28% (n = 350,000) | AID 485290, 2010; note: potency is the fitted concentration of half-maximal effect; nearly all actives have a fitted effect of over 40% in size
# Target sequence (Q9NUW8 whole entry, looked up): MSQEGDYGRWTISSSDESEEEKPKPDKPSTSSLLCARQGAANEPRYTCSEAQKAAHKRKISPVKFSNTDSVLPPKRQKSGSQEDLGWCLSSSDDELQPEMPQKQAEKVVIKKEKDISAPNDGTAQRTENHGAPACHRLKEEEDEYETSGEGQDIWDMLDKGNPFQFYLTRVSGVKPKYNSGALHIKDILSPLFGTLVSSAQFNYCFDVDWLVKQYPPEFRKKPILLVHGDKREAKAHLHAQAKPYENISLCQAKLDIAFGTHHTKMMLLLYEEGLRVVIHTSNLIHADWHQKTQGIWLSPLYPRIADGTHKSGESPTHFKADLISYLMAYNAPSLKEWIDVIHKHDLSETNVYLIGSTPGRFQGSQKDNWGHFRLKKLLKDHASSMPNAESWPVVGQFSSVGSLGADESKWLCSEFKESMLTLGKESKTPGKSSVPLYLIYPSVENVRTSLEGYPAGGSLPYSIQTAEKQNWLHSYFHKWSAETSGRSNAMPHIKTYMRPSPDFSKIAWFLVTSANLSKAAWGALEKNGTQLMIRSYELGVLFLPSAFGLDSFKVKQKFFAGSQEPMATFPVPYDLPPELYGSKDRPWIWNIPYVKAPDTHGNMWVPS
#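 AlphaScreen read-out: signal falls as enzyme removes the 3' tyrosine-FITC from a 5'-biotinylated DNA oligo (15 nM, 5 min, RT). Enzyme was E. coli-made recombinant Tdp1 at 1 nM, exposed to compound for 15 min beforehand; beads 10 ug/ml, 10 min.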
# Giardia kill – Small Molecules that selectively kill Giardia lamblia: qHTS; Giardia lamblia trophozoite viability; activity change, % at 7.66 µM, hits read low; actives 0.15% (n = 340,000); AID 540267, 2011; in the data active = activity change below about -80%; inconclusive = between about -30% and that limit;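 note: parasites exposed to compound for two days anaerobically before the ATP read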
#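 Giardia trophozoites, 100 cells per well, were exposed to compounds for 48 hrs at 37 deg C under anaerobic conditions; viability was then read as ATP content by bioluminescence after 15-30 min at room temperature.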
# IL-1B inflam inh – qHTS for Inhibitors of Inflammasome Signaling: IL-1-beta AlphaLISA Primary Screen; AID 743279, 2014; activity change, % at 57.5 µM; actives 4.7% (n = 360,000); THP-1 LPS/ATP IL-1B secretion, AlphaLISA, 16 h; stronger effect = lower value; in the data active = activity change below about -50%; inconclusive = mostly about -30% to -49%
#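 Secreted IL-1B measured by AlphaLISA bead assay after 16 h compound exposure of THP-1 cells; compounds (final up to 57.5 uM) added 1 h before LPS (250 ng/mL) and ATP (1.25 mM) stimulation; lower signal means less secretion.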
# ELG1 DNA repair – qHTS screen for small molecules that inhibit ELG1-dependent DNA repair in human embryonic kidney (HEK293T) cells expressing luciferase-tagged ELG1; actives 2.3% (n = 330,000); AID 504467, 2011; HEK293T ELG1-luciferase reporter, luminescence, 16 h; DNA damage induced by 5-fluorouridine; Potency, µM (titrated, usually from 46.1 µM), without a hit: top-dose activity change, negative = inhibition, most hits filed as inhibitors; note: potency is the fitted concentration of half-maximal effect; nearly all actives have a fitted effect of over 55% in size
#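 Cells (2,000 per well) received 5-fluorouridine plus test compound or DMSO and were incubated 16 hr at 37 °C, 5% CO2. Luciferase activity was read by luminescence 30 min after ONE-Glo addition; signal suppression marked inhibition of damage-induced ELG1 function.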
# * marks the source's active call; other numbers are inactive results; ? = inconclusive; . = no result shown; ! = repeats disagree; [ ] = remark or other dose. Shown are actives, neighbours in structure and some others; about 19% of the full set was active somewhere. Unless noted, calls come from the whole dose curve; as a rule, active = well fitted curve in the direction sought with a large enough effect; inconclusive = small, poorly fitted or top-dose-only effect, or another doubt; inactive = no such curve, though single readings can be large; an effect the other way counts as inactive or inconclusive. % is set by controls: 0 for no effect and ±100 for the full control effect.
SMILES,DT40 TDP1 CPT,DT40 TDP1 no CPT,TDP1 block,Giardia kill,IL-1B inflam inh,ELG1 DNA repair
Cc1ccc(-c2c[n+](Cc3cccc(Cl)c3)c3n2CCC3)cc1,0.92µM*,0.517µM*,.,-13.4,-81.1*,10.3µM*
O=C1NC(=Nc2ccc(O)cc2)S/C1=C\C=C\c1ccco1,0.82µM*,0.731µM*,-11.0%,-10.2,97.8,?
CCN1CCN(c2cc(-c3ccc(F)cc3)c3c(n2)CCCCCC3)CC1,10.5%,4.2%,.,.,.,.
COc1ccc(-c2c(C3=CCCCC3)oc3ccc(-c4ccc5c(c4)OCO5)cc23)cn1,?,14.6µM*,.,-4.2,-11.8,.
CCOC(=O)C1=C(C)N=c2s/c(=C/c3ccco3)c(=O)n2C1c1cccc(OC)c1 (centres undefined),?,23.1µM*,-6.1%,0.2,-24.0,?
O=C(CN1C(=O)/C(=C/c2ccccc2)SC1=S)N1CCN(CCc2ccccn2)CC1,8.2µM*,11.6µM*,.,5.3,8.5,-23.0%
COc1cc(NC2=Nc3cccc4cccc2c34)cc(OC)c1OC,?,?,-4.3%,-6.8,0.8,1.9%
CC(C)CN1CC[C@@]2(CCCN(C(=O)c3ccco3)C2)C1,0.8%,-2.5%,.,.,.,.
CC1(C)OC(=O)C2=C(C[C@@H](C3CCCC3)O[C@H]2CCc2cccc(Cl)c2)O1,-26.4%,?,.,.,43.0,.
O=C(CSc1nncn2c1cc1sccc12)Nc1ccc(Br)cc1F,-6.1%,1.7%,2.6%,.,.,.
CC(C)c1ccc(NC(=O)[C@H]2CSCN2C(=O)[C@@H]2CCC(=O)N2)cc1,?,5.2%,0.4%,-1.1,-9.9,15.9%
Cc1cc(C)nc(-n2nc(C)cc2NC(=O)CN2CCCC(C)C2)n1 (centres undefined),?,?,2.1%,13.5,-15.0,-11.3%
NC(=O)CSc1nnnn1-c1ccccc1Cl,1.7%,-17.8%,-4.9%,12.0,-4.2,-3.5%
CCCn1c(C(=O)OC)cc2c1ccn2-c1ccc(F)cc1,?,?,3.8%,-0.5,-17.7,-5.4%
Cc1ccc(S(=O)(=O)N2CCN(C(=O)CSC3CCCC3)CC2)c(C)c1,0.3%,-15.0%,-1.1%,18.5,-7.0,20.6µM*
Cc1cc(C)nc(SCCn2c(N(C)Cc3ccccc3)nc3c2c(=O)n(C)c(=O)n3C)n1,?,?,1.0%,-4.2,20.2,0.1%
CN1CCN(c2ncc3nc(-c4cccs4)c(=O)n(Cc4ccc(F)cc4)c3n2)CC1,13µM*,?,.,.,.,.
Cc1ccccc1CN1C(=O)C2(c3ccccc31)N(c1ccccc1)C(=O)CS2(=O)=O (centres undefined),-21.5%,-15.6%,2.1%,.,.,.
COc1ccc(/C=C2\SC(=S)N(CCCC(=O)N3CCOCC3)C2=O)cc1OC,2.4%,?,4.9%,-8.6,6.6,?
CC1=C(C(=O)N2CCOCC2)CC(CC(=O)NCCN2CCOCC2)C(=O)N1Cc1ccc(F)cc1 (centres undefined),-9.9%,?,.,.,22.7,.
CCCCc1ccc(NC(=O)CN(C)CC(=O)Nc2ccccc2Cl)cc1,?,23.1µM*,.,12.8,-74.4*,?
O=C(C[C@H]1C[C@H](C(=O)N2CCOCC2)[C@@]2(CCC3CCCC3)c3[nH]c4cc(-c5ccco5)ccc4c3CCN2C1=O)NCCC1=CCCCC1,?,20.6µM*,1.3%[56.1 µM],-14.4,?,3.2%
O=C(NCc1cccc2ccsc12)c1cccs1,?,?,-0.5%,-21.4,-17.1,?
COc1ccc(CNC(=O)c2ccc(Cl)c(S(=O)(=O)N3CCOCC3)c2)cc1OC,9.2µM*,7.31µM*,-6.6%,4.5,7.0,?
CCOc1ccc(NC(=S)NC(=O)/C=C/c2ccco2)cc1,?,18.4µM*,.,8.8,-20.3,?
SMILES,DT40 TDP1 CPT,DT40 TDP1 no CPT,TDP1 block,Giardia kill,IL-1B inflam inh,ELG1 DNA repair
CC(=O)N1CCc2c(sc3c2c(=O)n(CCc2ccccc2)c(=O)n3Cc2ccc(Cl)cc2)C1,?,?,4.9%,.,.,.
CN1CCCN(C(=O)[C@@H]2C[C@@H](Sc3nc4ccccc4[nH]3)CN2Cc2ccc(-c3ccccc3)cc2)CC1,9.6%[9.04 µM],?,.,.,.,.
COc1ccccc1NC(=O)C1=C(C)Nc2nc(SCc3cccc(F)c3)nn2C1c1ccc(C(=O)O)cc1 (centres undefined),-8.7%,4.2%,.,.,.,.
CN1CCN(c2ccc(NC(=S)NC(=O)/C=C/c3ccco3)cc2)CC1,?,20.6µM*,11.8%,15.9,-95.6*,?
O=C(CCN1C(=O)/C(=C/c2ccc(F)cc2)SC1=S)NC1C=CS(=O)(=O)C1 (centres undefined),13µM*,13µM*,4.0%,-16.8,?,-0.7%
Cc1ccc(-c2noc(-c3ccccc3NC(=O)C3CC(=O)N(c4ccccc4C)C3)n2)cc1 (centres undefined),18.4µM*,23.1µM*,5.7%,.,.,.
O=C(C1CCCCN1S(=O)(=O)c1ccccc1[N+](=O)[O-])N1CCCCC1 (centres undefined),-19.4%,-18.2%,8.4%,-13.0,-21.0,-11.8%
CCNc1cccc(S(=O)(=O)N2CCCN(S(=O)(=O)c3ccc4c(c3)OCCO4)CC2)c1,.,.,0.9%,.,.,.
CCOc1ccc2oc(C(=O)N(C)CCc3ccc(OC)c(OC)c3)c(C)c2c1,20.6µM*,?,0.0%,-17.9,-11.7,18.3µM*
Cc1ccc(-c2cc(C(=O)N(Cc3ccc(C(C)(C)C)cc3)Cc3ccco3)no2)cc1,18.4µM*,13µM*,4.7%,.,.,.
CCOC(=O)c1sc(Nc2nc(C)cc(C)n2)nc1C,7.31µM*,6.51µM*,3.7%,-17.8,30.7,?
COc1ccc(NC(=O)c2ccc3c(c2)N(Cc2cccc(Cl)c2)C(=O)c2ccccc2S3(=O)=O)cc1Cl,.,.,3.8%,.,.,.
